Among the data in PubChem BioAssay AID1986 (Sanford-Burnham Center for Chemical Genomics, 2009) are inhibition values, retold here.

Out of some 290,000 compounds screened, about 890 (0.31%) were called active. This is one part of a sample in which actives are shown more often than they occur. Rule as the data show it: active = inhibition mostly above about 52% (no sharp cut-off); inactive = mostly below about 76%.

This test can be described thus: cell-free HIV fusion peptide-binding blockers – biochemical, uHTS, fluorescence dequenching, primary screen (AID 1986). Conditions: 30 min, stronger effect = higher value.
Where [1] appears, read: measured here: repeat confirmation average inhibition, at 18.6 µM.

For `Cc1ccc(-n2c3c(cc(C(=O)NC4CCSC4=O)c2=O)C(=O)CCC3)cc1` (centres undefined), for the setting “at 20 µM”, the inhibition was -1.5% (inactive).
For `COc1ccccc1C(=O)N/C(=C/c1ccc(Br)cc1)C(=O)NCCO`, under “at 20 µM”, the inhibition was 7.1% (inactive).
`NC(=O)CC1Nc2cccc3cccc(c23)NC1=O` (centres undefined): the inhibition (at 20 µM) is 57.4% (active).
On the same count and under the same terms, under `O=c1c2ccccc2nc(/C=C/c2c[nH]c3ccccc23)n1CCO` stands 5.3% (inactive); under `COC(=O)c1ccc(C(=S)NCC2(N(C)C)CCCCC2)cc1`, -0.5% (inactive); under `Cc1c(NC(=O)c2c(F)cccc2F)c(=O)n(-c2ccccc2)n1C`, 0.4% (inactive).
For the molecule `COC(=O)c1cc(C(=O)c2ccc(Cl)cc2)n2c(=O)/c(=C\N(C)C)sc12`, the inhibition runs as follows: (at 20 µM) 97.1% (active); under setting [1], 68.7%.
Taken in the same sequence, the figures for `COc1ccc(-c2csc(/C(C#N)=C\c3ccc(O)c([N+](=O)[O-])c3)n2)cc1OC` were 62.9% (inactive) and 9.1%.
In the case of `Oc1c(Br)cc(/C=N/n2c(-c3ccccc3)n[nH]c2=S)c(O)c1Br`, the inhibition (at 20 µM) was 53.2% (active).
On to `O=C1/C(=C/C=C/c2ccco2)SC(=S)N1c1ccc(O)cc1`, for which, where the note is “at 20 µM”, the inhibition was 55.7% (active).
For `O=C(O)Cn1c2c(c3ccccc31)CSc1ccc(Cl)cc1-2`, the inhibition (at 20 µM) is 54.6% (active).
Same read-out and setting: the result for `COc1ccc(C(=O)/C(C#N)=N/Nc2cccc([N+](=O)[O-])c2)cc1` reads 20.6% (inactive).
`O=C(N/N=C/c1cc(Br)cc(Br)c1O)c1cccc(S(=O)(=O)N2CCOCC2)c1`: the inhibition by setting is: (at 20 µM) 80.2% (active); under setting [1], 53.2%.
In the same order, the values of `Oc1c(Br)cc(/C=N/n2c(-c3ccccc3)n[nH]c2=S)cc1Br` are 64.4% (inactive) and 15.2%.
Regarding `O=c1cc2oc3cc(O)c(O)cc3c(-c3ccccc3[N+](=O)[O-])c-2cc1O`, the inhibition (at 20 µM) was 34.3% (inactive).
In the case of `Cc1cc(/C=C(/C#N)c2nc3ccccc3[nH]2)c(C)n1-c1cc(C(=O)O)cc(C(=O)O)c1`, the inhibition is, setting by setting: (at 20 µM) 63.6% (inactive); under setting [1], 40.2%.
Regarding `Cc1ccc(NC(=O)/C=C/c2ccco2)nc1`, the inhibition (at 20 µM) is 56.5% (active).
`CC(=O)Nc1cccc(NC(=O)CSc2ncc(-c3ccccc3)[nH]2)c1`: the inhibition (at 20 µM) was 0.5% (inactive).
Same read-out and setting: the result for `Oc1ccccc1/C=N/n1c(-c2ccccc2)n[nH]c1=S` reads 0.3% (inactive); that for `O=C(/C=C/c1ccccc1)NCCSCc1ccccc1Cl`, -2.6% (inactive); that for `COc1ccc(CCC(=O)Nc2ccccc2C(F)(F)F)cc1`, 0% (inactive).
`COCCN(CCOC)Cc1c(O)ccc2c1O/C(=C\c1ccco1)C2=O`: the inhibition by setting is: (at 20 µM) 50.4% (active); under setting [1], 78.9%.
As to `COc1ccc(N=Cc2cc(Cc3ccccc3Cl)cc([N+](=O)[O-])c2O)cc1OC`, the inhibition is 69.3% (inactive) (at 20 µM) and 19.7% under setting [1].
Consider `Cc1ccc2[nH]cc(/C=C/c3cc[n+](C)cc3)c2c1`, for which, under “at 20 µM”, the inhibition was 160% (inactive).
On the same count and under the same terms, the result for `CC(C)=C1C(=O)NN(c2ccc(F)c(Cl)c2)C1=O` reads 32.6% (inactive).
For `Cc1ccc(-c2[nH]c(-c3ccc(C(=O)O)cc3)nc2-c2ccccc2)cc1`, the inhibition reads like this: (at 20 µM) 61.6% (inactive); under setting [1], 27.3%.
With `N#Cc1cc(C(=O)c2ccccc2O)cn(-c2nccs2)c1=O`, the inhibition by setting is: (at 20 µM) 52.8% (active); under setting [1], 99.4%.
`COc1cc([N+](=O)[O-])ccc1N1C(=O)CC(Sc2nccc(C)n2)C1=O` (centres undefined): under “at 20 µM”, the inhibition is -1% (inactive).
Still for that read-out and setting: the result for `CCCCN(C)CCNC(=O)CN1C(=O)CSc2ccc(S(=O)(=O)N3CCOCC3)cc21` reads 1% (inactive); that for `N#C/C(=C\c1ccc(-c2cccc(C(F)(F)F)c2)o1)C(=O)Nn1cnnc1`, 49.6% (inactive).
As to `Cc1ccc(NC(=O)COC(=O)Cn2cnc3c2c(=O)n(C)c(=O)n3C)c(Cl)c1`, the inhibition (at 20 µM) was 1.4% (inactive).
Still for that read-out and setting: the result for `COc1ccc(C)cc1S(=O)(=O)N1CCN(c2ccccc2)CC1` reads -0.9% (inactive).
In the case of `CCOc1ccc(NC(=O)C2CSC(c3ccncc3)=N2)cc1` (centres undefined), the inhibition (at 20 µM) was 1.2% (inactive).
The same measure, in the same setting: the result for `O=[N+]([O-])c1nn(-c2ccc3c(c2)OCCO3)n(O)c1=NCc1ccccc1Cl` reads 1.5% (inactive).
The same measure, in the same setting: the result for `CCCC(C(=O)Nc1ccc2c(C)cc(=O)oc2c1)c1ccccc1` (centres undefined) reads 0.5% (inactive); that for `CS(=O)(=O)C1=NN2C(=N)/C(=C\c3ccc(OCCOc4ccccc4)cc3)C(=O)N=C2S1`, 80.6% (active); that for `COc1ccc2nc(C)cc(NCc3cccc(C(F)(F)F)c3)c2c1`, -0.7% (inactive).
Turning to `CN(CC(=O)Nc1ccc(F)c(F)c1F)c1ncnc2sccc12`, the inhibition (at 20 µM) was 0.3% (inactive).
On to `COc1cccc(C2C3CN(C)CC=C3C(C#N)=C(N)C2(C#N)C#N)c1OC` (centres undefined), for which the inhibition (at 20 µM) was 149% (inactive).
On to `COc1ccccc1-n1c(C)cc(/C=C2/C(=N)N3C(=NC2=O)SN=C3S(C)(=O)=O)c1C`, for which the inhibition reads like this: (at 20 µM) 58.1% (inactive); under setting [1], 36.2%.
Regarding `Cc1cc(C2C(C#N)=C(N)SC(N)=C2C#N)c(C)s1`, the inhibition by setting is: (at 20 µM) 51.9% (active); under setting [1], 68.2%.
With `COc1cc(/C=C2\SC(=Nc3ccccc3)N(Cc3ccco3)C2=O)ccc1OC(C)C(=O)O` (centres undefined), under “at 20 µM”, the inhibition was 34.6% (inactive).
As for `O=C(O)c1cccc(-n2c(O)c(C=C3N=c4ccccc4=N3)sc2=S)c1`, the inhibition (at 20 µM) was 32.8% (inactive).
As to `O=C1N/C(=N\S(=O)(=O)Cc2ccccc2)S/C1=C/c1cccc([N+](=O)[O-])c1`, the inhibition (at 20 µM) is 30.7% (inactive).
Still for that read-out and setting: under `COc1ccc(Nc2ccccc2C(=O)O)cc1` stands 3.4% (inactive); under `NC1=NC[C@H](CC2CCCCC2)N1CCc1cc(C(F)(F)F)cc(C(F)(F)F)c1`, 0.6% (inactive).
As to `Cc1cc(NC(=S)N(Cc2ccc(Cl)cc2)Cc2ccc(C(=O)O)cc2)ccc1Cl`, the inhibition was 53.2% (inactive) (at 20 µM) and 34.6% under setting [1].
